In PMC10313818:

How the values were obtained:
[1] = biological target: 60 kDa heat shock protein, mitochondrial (UniProt P10809); assay: cross-link between two proteins; cross-linking mass spectrometry
ADP/ATP translocase 3 = ADP/ATP translocase 3 (UniProt P12236); assay: cross-link between two proteins; co-fractionation; cross-linking mass spectrometry
Sequence of ADP/ATP translocase 3 (P12236 whole entry): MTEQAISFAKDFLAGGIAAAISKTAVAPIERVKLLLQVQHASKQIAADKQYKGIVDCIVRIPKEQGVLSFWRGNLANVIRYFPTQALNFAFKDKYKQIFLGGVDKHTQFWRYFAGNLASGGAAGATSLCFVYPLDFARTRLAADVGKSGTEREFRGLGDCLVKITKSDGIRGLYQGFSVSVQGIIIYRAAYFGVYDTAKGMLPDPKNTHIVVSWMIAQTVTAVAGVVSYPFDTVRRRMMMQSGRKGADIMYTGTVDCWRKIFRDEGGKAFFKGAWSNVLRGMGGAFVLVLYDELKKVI

| Substance | listed as a hit [1] | listed as a hit (ADP/ATP translocase 3) |
| --- | --- | --- |
| Putative GTP-binding protein 6, O43824 | yes | – |
| ADP/ATP translocase 2, P05141 | – | yes |
